We go through 33 targets from the supplement of paper PMC10849652.

The full data set covers some 8,800 targets. This sample favours those with a hit. About 0.5% of all pairs of compound and target were hits. A number with no mark means an inactive call.

UniProt Q9UKL0, sequence (Q9UKL0 whole entry, looked up): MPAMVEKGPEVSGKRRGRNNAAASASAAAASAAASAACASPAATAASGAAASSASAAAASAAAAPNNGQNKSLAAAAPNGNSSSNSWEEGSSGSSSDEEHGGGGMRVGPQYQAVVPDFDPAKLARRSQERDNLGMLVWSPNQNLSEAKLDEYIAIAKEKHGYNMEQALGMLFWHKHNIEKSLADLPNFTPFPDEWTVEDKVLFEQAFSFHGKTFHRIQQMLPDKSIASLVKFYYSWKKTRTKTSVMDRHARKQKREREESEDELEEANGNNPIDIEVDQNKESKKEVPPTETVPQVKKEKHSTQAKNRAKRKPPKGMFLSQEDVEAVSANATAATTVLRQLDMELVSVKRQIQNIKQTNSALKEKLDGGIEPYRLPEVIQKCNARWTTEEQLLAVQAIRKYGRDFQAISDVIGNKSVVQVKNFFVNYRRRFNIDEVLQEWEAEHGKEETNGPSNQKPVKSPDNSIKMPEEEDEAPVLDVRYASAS
UniProt Q16576, sequence (Q16576 whole entry, looked up): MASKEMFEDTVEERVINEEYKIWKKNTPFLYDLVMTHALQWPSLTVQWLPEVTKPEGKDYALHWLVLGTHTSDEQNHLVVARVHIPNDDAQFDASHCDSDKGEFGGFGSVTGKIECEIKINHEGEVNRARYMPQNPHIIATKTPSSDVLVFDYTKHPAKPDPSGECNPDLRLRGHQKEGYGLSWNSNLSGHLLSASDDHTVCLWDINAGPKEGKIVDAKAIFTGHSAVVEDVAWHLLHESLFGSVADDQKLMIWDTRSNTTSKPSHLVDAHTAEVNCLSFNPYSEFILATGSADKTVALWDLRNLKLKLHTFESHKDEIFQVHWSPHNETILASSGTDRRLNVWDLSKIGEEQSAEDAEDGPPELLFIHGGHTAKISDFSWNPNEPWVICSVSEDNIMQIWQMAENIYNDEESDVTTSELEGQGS
UniProt P38159, sequence (P38159 whole entry, looked up): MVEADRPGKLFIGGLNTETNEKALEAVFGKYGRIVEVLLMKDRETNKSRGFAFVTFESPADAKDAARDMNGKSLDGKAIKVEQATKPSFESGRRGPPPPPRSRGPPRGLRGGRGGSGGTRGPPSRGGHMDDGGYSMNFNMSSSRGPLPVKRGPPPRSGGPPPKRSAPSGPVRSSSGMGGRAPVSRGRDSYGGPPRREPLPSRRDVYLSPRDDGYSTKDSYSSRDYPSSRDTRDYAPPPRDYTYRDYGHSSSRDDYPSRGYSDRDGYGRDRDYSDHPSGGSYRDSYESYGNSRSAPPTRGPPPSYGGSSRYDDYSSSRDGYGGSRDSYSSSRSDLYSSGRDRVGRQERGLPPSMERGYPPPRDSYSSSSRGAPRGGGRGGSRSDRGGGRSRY
UniProt P51812, sequence (P51812 whole entry, looked up): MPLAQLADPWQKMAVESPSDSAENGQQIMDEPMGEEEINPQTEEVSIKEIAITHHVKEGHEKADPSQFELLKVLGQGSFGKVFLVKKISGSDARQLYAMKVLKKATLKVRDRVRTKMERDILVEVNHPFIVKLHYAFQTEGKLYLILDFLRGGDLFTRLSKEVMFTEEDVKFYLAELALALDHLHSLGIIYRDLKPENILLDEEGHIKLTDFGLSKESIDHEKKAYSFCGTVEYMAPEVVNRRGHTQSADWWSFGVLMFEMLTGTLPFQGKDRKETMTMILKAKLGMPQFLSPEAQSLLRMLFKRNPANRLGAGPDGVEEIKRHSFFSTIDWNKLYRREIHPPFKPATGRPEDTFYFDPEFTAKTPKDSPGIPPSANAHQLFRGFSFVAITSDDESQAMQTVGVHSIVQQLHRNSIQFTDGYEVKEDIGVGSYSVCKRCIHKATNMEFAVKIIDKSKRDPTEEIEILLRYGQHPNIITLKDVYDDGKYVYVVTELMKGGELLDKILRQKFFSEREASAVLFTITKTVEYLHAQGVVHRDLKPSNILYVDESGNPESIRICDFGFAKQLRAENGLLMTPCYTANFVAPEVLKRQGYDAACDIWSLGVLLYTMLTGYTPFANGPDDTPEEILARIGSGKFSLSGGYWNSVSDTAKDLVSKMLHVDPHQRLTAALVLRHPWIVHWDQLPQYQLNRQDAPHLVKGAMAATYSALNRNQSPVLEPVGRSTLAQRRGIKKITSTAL
UniProt Q9NR31, sequence (Q9NR31 whole entry, looked up): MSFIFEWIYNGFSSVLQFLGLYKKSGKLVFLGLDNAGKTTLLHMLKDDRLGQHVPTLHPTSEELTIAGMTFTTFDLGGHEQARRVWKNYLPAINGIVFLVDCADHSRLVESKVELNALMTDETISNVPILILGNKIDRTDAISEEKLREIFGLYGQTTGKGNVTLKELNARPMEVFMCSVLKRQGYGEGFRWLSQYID
UniProt P28702, sequence (P28702 whole entry, looked up): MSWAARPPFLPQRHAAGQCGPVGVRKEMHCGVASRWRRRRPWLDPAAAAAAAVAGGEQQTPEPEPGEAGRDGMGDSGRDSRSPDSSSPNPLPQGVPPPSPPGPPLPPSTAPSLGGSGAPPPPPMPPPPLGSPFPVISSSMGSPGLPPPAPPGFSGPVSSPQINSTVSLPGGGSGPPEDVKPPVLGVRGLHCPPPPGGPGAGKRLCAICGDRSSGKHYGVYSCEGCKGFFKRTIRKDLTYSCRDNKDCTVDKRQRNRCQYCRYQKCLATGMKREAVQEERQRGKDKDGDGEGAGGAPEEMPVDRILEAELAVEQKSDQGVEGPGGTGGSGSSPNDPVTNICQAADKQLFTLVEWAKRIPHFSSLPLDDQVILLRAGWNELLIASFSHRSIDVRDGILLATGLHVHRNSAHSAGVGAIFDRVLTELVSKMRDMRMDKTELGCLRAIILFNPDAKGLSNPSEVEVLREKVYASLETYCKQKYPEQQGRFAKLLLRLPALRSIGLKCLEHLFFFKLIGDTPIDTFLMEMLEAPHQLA
UniProt P04844, sequence (P04844 whole entry, looked up): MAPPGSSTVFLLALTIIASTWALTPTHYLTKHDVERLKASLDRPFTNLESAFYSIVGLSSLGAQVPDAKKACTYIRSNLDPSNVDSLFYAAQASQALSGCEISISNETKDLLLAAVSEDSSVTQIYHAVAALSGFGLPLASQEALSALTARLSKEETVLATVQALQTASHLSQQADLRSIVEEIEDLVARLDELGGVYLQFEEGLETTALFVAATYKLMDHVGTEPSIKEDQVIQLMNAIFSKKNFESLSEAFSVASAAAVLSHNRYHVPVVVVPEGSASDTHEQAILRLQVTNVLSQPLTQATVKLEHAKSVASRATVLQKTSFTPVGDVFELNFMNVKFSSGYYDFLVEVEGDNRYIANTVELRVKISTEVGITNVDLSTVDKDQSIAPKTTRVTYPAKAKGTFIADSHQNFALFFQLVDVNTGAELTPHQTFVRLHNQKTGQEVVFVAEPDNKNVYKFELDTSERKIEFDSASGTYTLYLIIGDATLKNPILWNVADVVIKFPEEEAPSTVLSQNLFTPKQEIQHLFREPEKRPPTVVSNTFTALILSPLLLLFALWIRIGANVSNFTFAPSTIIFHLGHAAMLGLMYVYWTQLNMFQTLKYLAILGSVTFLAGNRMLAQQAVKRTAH
UniProt O15541, sequence (O15541 whole entry, looked up): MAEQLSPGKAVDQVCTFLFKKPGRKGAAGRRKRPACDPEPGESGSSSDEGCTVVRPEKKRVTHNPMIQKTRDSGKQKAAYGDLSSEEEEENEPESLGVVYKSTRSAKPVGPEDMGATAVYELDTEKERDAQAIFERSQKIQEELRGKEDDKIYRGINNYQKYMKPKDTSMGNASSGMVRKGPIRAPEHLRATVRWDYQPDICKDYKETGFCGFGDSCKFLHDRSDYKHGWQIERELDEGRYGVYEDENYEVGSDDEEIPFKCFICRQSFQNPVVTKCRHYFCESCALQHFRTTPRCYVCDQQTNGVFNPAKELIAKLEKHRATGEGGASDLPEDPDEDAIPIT
UniProt Q5HYI8, sequence (Q5HYI8 whole entry, looked up): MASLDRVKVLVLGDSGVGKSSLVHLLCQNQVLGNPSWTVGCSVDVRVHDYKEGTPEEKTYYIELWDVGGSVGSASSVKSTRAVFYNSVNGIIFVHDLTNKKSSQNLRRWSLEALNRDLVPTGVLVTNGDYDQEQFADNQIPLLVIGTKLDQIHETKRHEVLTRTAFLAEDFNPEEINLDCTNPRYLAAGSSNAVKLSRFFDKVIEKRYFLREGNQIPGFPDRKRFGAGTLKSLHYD
UniProt P47736, sequence (P47736 whole entry, looked up): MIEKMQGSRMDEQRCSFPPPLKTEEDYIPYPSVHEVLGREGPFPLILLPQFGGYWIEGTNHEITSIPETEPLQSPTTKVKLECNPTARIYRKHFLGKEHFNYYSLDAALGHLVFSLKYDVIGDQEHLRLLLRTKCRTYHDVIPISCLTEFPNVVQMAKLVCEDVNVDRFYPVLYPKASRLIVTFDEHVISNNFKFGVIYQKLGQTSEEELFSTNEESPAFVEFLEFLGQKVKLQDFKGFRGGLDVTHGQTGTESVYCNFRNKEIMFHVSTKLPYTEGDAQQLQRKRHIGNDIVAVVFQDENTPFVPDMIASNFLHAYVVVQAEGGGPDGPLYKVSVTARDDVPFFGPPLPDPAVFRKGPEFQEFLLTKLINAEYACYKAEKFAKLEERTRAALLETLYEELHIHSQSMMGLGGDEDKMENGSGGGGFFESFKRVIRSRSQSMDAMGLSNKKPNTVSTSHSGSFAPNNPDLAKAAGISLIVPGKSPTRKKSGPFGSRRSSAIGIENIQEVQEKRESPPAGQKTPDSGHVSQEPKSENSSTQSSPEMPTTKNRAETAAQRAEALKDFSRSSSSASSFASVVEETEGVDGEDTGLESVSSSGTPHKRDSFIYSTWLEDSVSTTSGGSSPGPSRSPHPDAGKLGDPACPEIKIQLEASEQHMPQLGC
UniProt Q00765, sequence (Q00765 whole entry, looked up): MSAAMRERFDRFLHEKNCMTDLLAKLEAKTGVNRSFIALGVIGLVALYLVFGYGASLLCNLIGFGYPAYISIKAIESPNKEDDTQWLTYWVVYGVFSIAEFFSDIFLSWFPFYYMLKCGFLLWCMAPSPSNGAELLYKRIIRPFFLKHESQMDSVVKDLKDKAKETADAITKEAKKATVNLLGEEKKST
UniProt P31949, sequence (P31949 whole entry, looked up): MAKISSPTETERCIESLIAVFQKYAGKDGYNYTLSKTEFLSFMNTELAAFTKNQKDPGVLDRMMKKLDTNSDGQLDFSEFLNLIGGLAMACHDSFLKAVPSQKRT

Compound in one assay: Cc1cn(-c2cc(NC(=O)c3ccc(C)c(Nc4nccc(-c5cccnc5)n4)c3)cc(C(F)(F)F)c2)cn1 [nilotinib]
The experiment in a line: log2 fold change, soluble protein after heating vs DMSO (PISA); higher = thermal stabilisation; K562 lysate, 10 uM; active = over 0.2 and 3.5 SD of the protein, either way, in both replicates (recomputed). Put shortly: (§1)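 Quantification was by TMTpro 16plex LC-MS/MS with equalised channel sums, applied to the supernatant after 21,000xg for 90 min. Samples were crude K562 extract at 1 mg/mL protein in PBS pH 7.4 with 1 mM MgCl2, treated with 10 μM compound for 30 min, heated for 3 min across 48°C-58°C, pooled and brought to 0.5% NP-40 at 4°C. Values are log-two fold changes in thermal stability relative to solvent controls, from duplicates.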
With RTN4IP1 (UniProt Q8WWV3), the log2 fold change is -0.056.
Take SATB2 (UniProt Q9UPW6): the log2 fold change was -0.08.
For RRAGA (UniProt Q7L523), the log2 fold change is -0.144.
Same read-out and setting: the same measure for RFC2 (UniProt P35250): 0.005; for SASS6 (UniProt Q6UVJ0): -0.032; for SEC16A isoform 5 (UniProt O15027): -0.119.
With SEH1L isoform 1 (UniProt Q96EE3), the log2 fold change is -0.009.
With RECQL5 (UniProt O94762), the log2 fold change is -0.026.
Still for that read-out and setting: as for SAR1A (UniProt Q9NR31), the figure is 0.145; as for RAP1GAP isoform 4 (UniProt P47736), -0.002; as for RNASEL (UniProt Q05823), -0.034.
The same measure, in the same setting: the same measure for RIOK3 (UniProt O14730): 0.017; for RRM1 (UniProt P23921): -0.003.
On the same count and under the same terms, as for RBBP8 isoform 2 (UniProt Q99708), the figure is -0.07.
Turning to REEP5 (UniProt Q00765), the log2 fold change is 0.107.
Regarding RAB21 (UniProt Q9UL25), the log2 fold change is 0.069.
RDH14 (UniProt Q9HBH5): the log2 fold change was 0.008.
On the same count and under the same terms, the same measure for SDHA (UniProt P31040): 0.035.
Regarding RABL3 (UniProt Q5HYI8), the log2 fold change was 0.049.
Turning to RBMX (UniProt P38159), the log2 fold change is 0.034.
RNASEH2B (UniProt Q5TBB1): the log2 fold change was 0.024.
Same read-out and setting: as for RAC2 (UniProt P15153), the figure is -0.025; as for RPS6KA3 (UniProt P51812), -0.02; as for RNF113A (UniProt O15541), 0.003.
On the same count and under the same terms, the same measure for RCOR1 (UniProt Q9UKL0): -0.024; for RBM4 (UniProt Q9BWF3): -0.086.
On the same count and under the same terms, as for SBF1 isoform 4 (UniProt O95248), the figure is -0.018.
Turning to RBSN (UniProt Q9H1K0), the log2 fold change is -0.047.
Still for that read-out and setting: the same measure for RAPGEF2, A0A2R8YGD3: -0.032; for RBBP7 (UniProt Q16576): -0.02; for S100A11 (UniProt P31949): 0.067.
On the same count and under the same terms, the same measure for RPN2 (UniProt P04844): -0.011.
For RXRB isoform 3 (UniProt P28702), the log2 fold change was 0.01.

Compound in the next assay: Cc1nc(Nc2n[nH]c3c2CN(C(=O)N[C@H](CN(C)C)c2ccccc2)C3(C)C)c2sccc2n1
Described as above. Put shortly:
as §1
Take RTN4IP1 (UniProt Q8WWV3): the log2 fold change is -0.34 (active).
Still for that read-out and setting: the same measure for SATB2 (UniProt Q9UPW6): -0.02; for RRAGA (UniProt Q7L523): 0.032.
The same measure, in the same setting: as for RFC2 (UniProt P35250), the figure is -0.018; as for SASS6 (UniProt Q6UVJ0), 0.01; as for SEC16A isoform 5 (UniProt O15027), 0.008.
On the same count and under the same terms, as for SEH1L isoform 1 (UniProt Q96EE3), the figure is -0.019; as for RECQL5 (UniProt O94762), 0.057.
For the target SAR1A (UniProt Q9NR31), the log2 fold change is 0.164.
Same read-out and setting: as for RAP1GAP isoform 4 (UniProt P47736), the figure is -0.015; as for RNASEL (UniProt Q05823), 0.035; as for RIOK3 (UniProt O14730), -0.027.
As for RRM1 (UniProt P23921), the log2 fold change was 0.008.
Same read-out and setting: the same measure for RBBP8 isoform 2 (UniProt Q99708): -0.003; for REEP5 (UniProt Q00765): -0.011; for RAB21 (UniProt Q9UL25): -0.036.
The same measure, in the same setting: as for RDH14 (UniProt Q9HBH5), the figure is -0.006; as for SDHA (UniProt P31040), 0.009.
On the same count and under the same terms, the same measure for RABL3 (UniProt Q5HYI8): -0.03.
In the case of RBMX (UniProt P38159), the log2 fold change was -0.079.
Same read-out and setting: as for RNASEH2B (UniProt Q5TBB1), the figure is 0.007; as for RAC2 (UniProt P15153), -0.076; as for RPS6KA3 (UniProt P51812), 0.17.
For the target RNF113A (UniProt O15541), the log2 fold change is -0.004.
Still for that read-out and setting: the same measure for RCOR1 (UniProt Q9UKL0): -0.006; for RBM4 (UniProt Q9BWF3): -0.011; for SBF1 isoform 4 (UniProt O95248): -0.041.
Still for that read-out and setting: the same measure for RBSN (UniProt Q9H1K0): 0.057.
As for RAPGEF2, A0A2R8YGD3, the log2 fold change is 0.027.
On the same count and under the same terms, as for RBBP7 (UniProt Q16576), the figure is -0.002; as for S100A11 (UniProt P31949), 0.007.
In the case of RPN2 (UniProt P04844), the log2 fold change is 0.005.
Same read-out and setting: as for RXRB isoform 3 (UniProt P28702), the figure is -0.038.

Compound in a further assay: Cc1nc(Nc2ncc(C(=O)Nc3c(C)cccc3Cl)s2)cc(N2CCN(CCO)CC2)n1 [dasatinib]
The description is as above. Put shortly: as §1
Take RTN4IP1 (UniProt Q8WWV3): the log2 fold change is -0.046.
The same measure, in the same setting: the same measure for SATB2 (UniProt Q9UPW6): 0.041; for RRAGA (UniProt Q7L523): -0.025; for RFC2 (UniProt P35250): -0.027.
Still for that read-out and setting: the same measure for SASS6 (UniProt Q6UVJ0): -0.083; for SEC16A isoform 5 (UniProt O15027): -0.007; for SEH1L isoform 1 (UniProt Q96EE3): 0.032.
On the same count and under the same terms, the same measure for RECQL5 (UniProt O94762): 0.023; for SAR1A (UniProt Q9NR31): 0.017.
Regarding RAP1GAP isoform 4 (UniProt P47736), the log2 fold change is 0.
On the same count and under the same terms, as for RNASEL (UniProt Q05823), the figure is -0.014.
On to RIOK3 (UniProt O14730), for which the log2 fold change is -0.05.
Take RRM1 (UniProt P23921): the log2 fold change was -0.026.
Same read-out and setting: the same measure for RBBP8 isoform 2 (UniProt Q99708): 0.063.
On to REEP5 (UniProt Q00765), for which the log2 fold change is 0.056.
With RAB21 (UniProt Q9UL25), the log2 fold change is 0.043.
On the same count and under the same terms, the same measure for RDH14 (UniProt Q9HBH5): 0.023; for SDHA (UniProt P31040): 0.016.
The same measure, in the same setting: the same measure for RABL3 (UniProt Q5HYI8): -0.077; for RBMX (UniProt P38159): -0.029.
The same measure, in the same setting: as for RNASEH2B (UniProt Q5TBB1), the figure is -0.024; as for RAC2 (UniProt P15153), -0.068; as for RPS6KA3 (UniProt P51812), -0.065.
Turning to RNF113A (UniProt O15541), the log2 fold change is -0.015.
Same read-out and setting: the same measure for RCOR1 (UniProt Q9UKL0): -0.054; for RBM4 (UniProt Q9BWF3): 0.032.
Same read-out and setting: the same measure for SBF1 isoform 4 (UniProt O95248): 0.092.
On the same count and under the same terms, as for RBSN (UniProt Q9H1K0), the figure is -0.106; as for RAPGEF2, A0A2R8YGD3, 0.052; as for RBBP7 (UniProt Q16576), 0.029.
For S100A11 (UniProt P31949), the log2 fold change was 0.013.
Regarding RPN2 (UniProt P04844), the log2 fold change was -0.008.
RXRB isoform 3 (UniProt P28702): the log2 fold change was -0.018.
